The source of these data is PubChem BioAssay (NCATS).

Records with an inconclusive call do not appear. A number with no mark means an inactive call. Active and inactive are the calls of the source. Calls come from the whole dose curve; as a rule, active = well fitted curve in either direction with a large enough effect (not every such curve was filed as active); inconclusive = small, poorly fitted or top-dose-only effect, or another doubt; inactive = flat fitted curve, though single readings scatter.
% is set by controls: 0 for no effect and ±100 for the full control effect.

A short description of the assay: Stat Signaling Pathway (AID 446).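 Note: ME-180 cervical cancer cells given 40 pM IL-6 alongside compound; SIE-controlled beta-lactamase reporter measured as 460/530 nm FRET emission ratio.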 The settings on record: ME-180 (cervical carcinoma) SIE beta-lactamase reporter, IL-6 stimulated, 5 h; at 38 µM (top of the series) unless noted. In outline: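 FRET read-out (405 nm excitation, 460/530 nm emission) of a beta-lactamase reporter under a STAT-inducible element in ME-180 cervical carcinoma cells. Cells with compound receive 40 pM IL-6 for 5 h. Values are normalised to AC90 stimulation and AC90 JAK-inhibitor controls.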
`CN(C)S(=O)(=O)c1ccc2c(c1)/C(=C/c1cc3c([nH]1)CCCC3)C(=O)N2`: the activity, negative = inhibition is -60.7% (active).

For the molecule `N=C(N)c1ccccc1`, the activity, negative = inhibition is 8.11%.

Take `Cn1c(=O)[nH]c2ncn(C)c2c1=O`: the activity, negative = inhibition is 3.46%.

As for `O=C(O)c1cccnc1C(=O)O`, the activity, negative = inhibition is -7.1%.

On to `CC(C)Cn1c(=O)n(C)c(=O)c2[nH]cnc21`, for which the activity, negative = inhibition was -25.6%.

With `Cn1cc(C(=O)OCC2CCN(CCNS(C)(=O)=O)CC2)c2ccccc21`, the activity, negative = inhibition is -18.9%.

Consider `N=C(N)c1ccc(N)cc1`, for which the activity, negative = inhibition is -11.4%.

Consider `CCCCCCCCCCCCCCSCC(=O)O`, for which the activity, negative = inhibition was -3.53%.

Consider `Fc1ccc(CN(C2=NCCN2)c2c(Cl)cccc2Cl)cc1`, for which the activity, negative = inhibition was -4.64%.

Take `CCC(=O)N1CCN(C(=O)c2ccccc2)CC1`: the activity, negative = inhibition is 2.58%.

With `NC1(C(=O)O)CCCCC1`, the activity, negative = inhibition is 9.73%.

Regarding `CCN(c1nc(N)c(C(=O)N=C(N)N)nc1Cl)C(C)C`, the activity, negative = inhibition was -24.1%.

Consider `CCCc1c(OCCCOc2ccc(OCC(=O)O)cc2)ccc(C(C)=O)c1O`, for which the activity, negative = inhibition is 11.2%.
